The text below walks through data of PubChem BioAssay AID1259418 (Broad Institute, 2018).

About 840 (25%) of roughly 3,400 compounds were called active. Inconclusive results (about 11%) are left out. The list is a sample of the results. Entries with a potency or affinity are not part of this list. A number with no mark means an inactive call.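 Rule for the calls: active = fitted half-maximal concentration of signal decrease at or below twice the sample's top tested concentration; inconclusive = flat curve between -70 and -30 percent, or poor fit; inactive = flat within 30 percent, signal rise, or potency above limit.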

The assay in a line: T. gondii growth inhibition with IFN-gamma, dose response, cell-based, ME49Luc, HeLa, luciferase, 72 h (AID 1259418). Conditions: T. gondii ME49Luc in IFN-y HeLa, hits give low values, -100% = high-dose IFN-γ control wells; at 19.5 µM unless noted.
Consider `CCc1nc(OCC(=O)Nc2ccc(OC)cc2OC)c2ccccc2n1`, for which the max activity is -16.2% [at 0.35 µM].

Take `CCOC(=O)CSC1=Nc2ccccc2C2=NC(CC(=O)NCc3ccccc3)C(=O)N12` (stereo unspecified): the max activity was -17% [at 0.16 µM].

On to `CCOc1ccccc1-c1noc(-c2nnn(Cc3nc(-c4cccc(C)c4)oc3C)c2C)n1`, for which the max activity was -4.72% [at 5 µM].

As for `N#C[C@@H]1[C@H](c2ccc(C#Cc3cccc(F)c3)cc2)[C@H](CO)N1C(=O)C1CCOCC1`, the max activity is 26.4% [at 10 µM].

For the molecule `N#C[C@H]1[C@H](c2ccc(C#Cc3cccc(F)c3)cc2)[C@@H](CO)N1C(=O)C1CCOCC1`, the max activity is 33.1%.

Regarding `COc1cccc(-c2nc3c(s2)CN(C(=O)NC2CCCCC2)CC3)c1`, the max activity was -6.7%.

`COc1ccc(-c2nc(Cn3nnc(-c4nc(-c5ccccc5OC)no4)c3C)c(C)o2)cc1`: the max activity is -5.44% [at 1.35 µM].

On to `COc1ccc(-c2nc(Cn3nnc(-c4nc(-c5cc(OC)cc(OC)c5)no4)c3C)c(C)o2)cc1`, for which the max activity was 4.11% [at 0.35 µM].

Turning to `CCOc1ccccc1-c1noc(-c2nnn(Cc3nc(-c4ccc(C)cc4)oc3C)c2C)n1`, the max activity was -5.47% [at 1.35 µM].

As to `COc1ccc(-c2nc(Cn3nnc(-c4nc(-c5cccs5)no4)c3C)c(C)o2)cc1`, the max activity was 7.54% [at 0.16 µM].

Regarding `Cc1ccc(-c2noc(-c3nnn(Cc4nc(-c5cccc(C)c5)oc4C)c3C)n2)cc1`, the max activity is 7.12% [at 0.68 µM].

`COc1ccc(-c2nc(Cn3nnc(-c4nc(-c5ccc(C)cc5)no4)c3C)c(C)o2)cc1`: the max activity was 4.22% [at 0.16 µM].

Turning to `Cc1ccc(-c2noc(-c3nnn(Cc4nc(-c5ccc(C)cc5)oc4C)c3C)n2)cc1`, the max activity was 8.64%.

`Cc1cccc(-c2nc(Cn3nnc(-c4nc(-c5ccccc5)no4)c3C)c(C)o2)c1`: the max activity is 4.79% [at 0.68 µM].

As for `CN(C)C(=O)c1ccc2nnc3ncn(Cc4ccccc4)c3c2c1`, the max activity was -17.6% [at 10 µM].

Take `COc1ccc(CCNc2nc(SCc3ccc(Cl)cc3)nc3ccccc23)cc1OC`: the max activity is 9.35% [at 1.35 µM].

As to `COc1nc2c(c(C)nn2-c2ccccc2)c(C)c1CCC(=O)NCCc1c[nH]c2ccccc12`, the max activity was 7.44%.

In the case of `O=C(Nc1c(C(=O)N2CCCC2)[nH]c2ccccc12)c1ccc(Cl)cc1`, the max activity is 30.4% [at 10 µM].

On to `O=C(CCC1N=C2c3ccccc3N=C(SCc3cc(=O)n4ccccc4n3)N2C1=O)NCc1ccco1` (stereo unspecified), for which the max activity was 26.1% [at 1.35 µM].

As to `CCc1nc(OCC(=O)Nc2cc(OC)ccc2OC)c2ccccc2n1`, the max activity is -25% [at 2.6 µM].

For `Cc1ccc(C)c(-c2coc(-c3ccc(NC(=O)C4CCCCC4)cc3)n2)c1`, the max activity was 10.4% [at 10 µM].

Take `Cc1ccc(-c2nc(Cn3nnc(-c4nc(-c5ccccc5C)no4)c3C)c(C)o2)cc1`: the max activity is 15.4% [at 0.16 µM].

For `Cc1nc(CCNC(=O)C2CCN(S(=O)(=O)c3ccc(Cl)s3)CC2)cs1`, the max activity is -9.13%.

Regarding `O=S(=O)(c1cccs1)N1CCC2(CC1)NCCN=C2NCc1ccc(F)c(Cl)c1`, the max activity was -41.7%.

On to `O=S(=O)(c1cccs1)N1CCC2(CC1)NCCN=C2NCc1cc(F)cc(F)c1`, for which the max activity is 10.2% [at 0.16 µM].

`Cc1ccc(CNC2=NCCNC23CCN(S(=O)(=O)c2cccs2)CC3)cc1`: the max activity was 17.3% [at 10 µM].

For `Cc1cccc(CNC2=NCCNC23CCN(S(=O)(=O)c2cccs2)CC3)c1`, the max activity is 13.8%.

For the molecule `CCCC(=O)Nc1ccc(-c2nc(-c3ccccc3)co2)cc1`, the max activity was 72.8% [at 10 µM].

As to `Cc1nc(CCNC(=O)C2CCN(S(=O)(=O)c3ccc(CC(C)C)cc3)CC2)cs1`, the max activity is -7.19% [at 1.35 µM].

For `Cc1nc(CCNC(=O)C2CCN(S(=O)(=O)c3ccc(Cl)cc3)CC2)cs1`, the max activity was -9.1% [at 0.35 µM].

Take `CCOc1ccc(S(=O)(=O)N2CCC(C(=O)NCCc3csc(-c4ccccc4)n3)CC2)cc1`: the max activity was 21.5% [at 5 µM].

As for `Cc1ccc(S(=O)(=O)N2CCC(C(=O)NCCc3csc(-c4ccccc4)n3)CC2)cc1`, the max activity was 5.41% [at 5 µM].

With `O=C(NCCc1csc(-c2ccccc2)n1)C1CCN(S(=O)(=O)c2ccccc2)CC1`, the max activity is 11.6% [at 10 µM].

Regarding `Cc1cc(C)cc(S(=O)(=O)N2CCC(C(=O)NCCc3csc(-c4ccccc4)n3)CC2)c1`, the max activity is 16.8% [at 10 µM].

Consider `O=C(NCCc1csc(-c2ccccc2)n1)C1CCN(S(=O)(=O)c2cccc(F)c2)CC1`, for which the max activity is 8.1% [at 5 µM].

With `O=C(NCCc1csc(-c2ccccc2)n1)C1CCN(S(=O)(=O)c2cccs2)CC1`, the max activity was 11.2% [at 0.16 µM].

On to `COC(=O)c1sccc1S(=O)(=O)N[C@@H]1CC[C@@H](N)C1`, for which the max activity is 17.5%.

Regarding `CCc1c(C)sc2c1CCN(Cc1nc(-c3cccc(Cl)c3)oc1C)C2c1ccccc1` (stereo unspecified), the max activity is 7.75% [at 0.68 µM].

As for `COc1cccc(-c2nc3c(s2)CN(S(=O)(=O)c2ccc(CC(C)C)cc2)CC3)c1`, the max activity was 8.23% [at 2.6 µM].

On to `CCc1ccccc1Nc1nc(-c2ccc(OC)cc2)nc2ccccc12`, for which the max activity was -9.45% [at 0.16 µM].

For the molecule `COc1ccccc1-c1nc(Cn2nnc(-c3nc(-c4ccccc4)no3)c2C)c(C)o1`, the max activity is -9.24% [at 1.35 µM].

In the case of `Cc1cccc(C2=NC3(CCN(Cc4ccccc4C)CC3)NC2=O)c1`, the max activity was 12% [at 0.16 µM].

Take `O=C(Cc1ccc(F)cc1)Nc1ccc(-c2nc(-c3ccccc3)co2)cc1`: the max activity was 4.13% [at 5 µM].

`COc1ccc(-c2nc(Nc3ccc(C)cc3Cl)c3ccccc3n2)cc1`: the max activity was -11.8% [at 2.6 µM].

On to `NC(=O)C1(N2CCCCC2)CCN(c2ncc(NC(=O)c3ccccc3F)cc2C(=O)O)CC1`, for which the max activity is 15.7% [at 2.6 µM].

Take `CCCc1ccc(S(=O)(=O)N2CCc3nc(-c4cccc(OC)c4)sc3C2)cc1`: the max activity was -6.99% [at 2.6 µM].
